Laboratory results taken from the supplement of paper PMC6555819.

What follows are sequences tested on VDR:RXRa (NR concentration 270 nM, RXRa partner concentration 90 nM) (assay: PBM binding z-score (relative to random genomic background probes); higher = stronger binding; sequences stand for … in GC…GCGATTGACAGCGTAGAATGAAGG).
In short: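 On custom Agilent 4×180K arrays, double-stranded probes with 34-nt variable regions carried direct-repeat seeds, single-nucleotide variants, half-site ablations or random human genomic background. Ligand-free nuclear receptor dimers were applied for 1 h, and binding was read with antibodies against each partner (one per run). Binding z-scores come from regression-normalized fluorescence, with the random background probes as reference.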
For AGAATTAGGTTATTAAGATCAGGGAATTGCGGTC, the PBM binding z-score was 0.835.
Sequence AGAACGAGGGCAAAGAGTTGATAGCACGGGTGGC has a PBM binding z-score of 4.29.
In the case of TTACGAAGGTGAAGGTCGTTGATCCCTCTGTAGA, the PBM binding z-score is reported as 1.39.
Work on AGTCTAAGTTCATCTAGGTAACGTAAGATATGCT yielded a PBM binding z-score of 4.65.
GCTGCTAGGTCAAATGATGGTCAGCTAAAGCTCG gave a PBM binding z-score of 1.96.
In the case of CAAACTAGGTCTAGAGGTCAAAGTCCGCTTCCCG, the PBM binding z-score is reported as 4.93.
Work on AGAACGTGGGCACGCTGAGTTGATAGCAGAGTAG yielded a PBM binding z-score of -0.467.
CAAACTAGGTCACGAAAGGTCAAACTCGAATGAC gave a PBM binding z-score of 7.13.
GCGACTGGGGCATCCGCAGGTTACCATAACTTAA was tested, and the PBM binding z-score was -0.12.
For ATCTCTATGTAAAGTTCAGTGAAAGATCGATAGA, the PBM binding z-score was 1.26.
With TGAATGAGGTTATAAGATTAGGGAACGTTGCAAA the PBM binding z-score was 1.12.
With GCGACTGGGGCATCAGCAGGTTACCACAACTTAA the PBM binding z-score was -0.211.
GCTATTAGTTGAAAGGGCAACTGAATGATTCTCG showed a PBM binding z-score of 0.488.
With ATCTCTAGGTAAAGATAGTTCAGTGATTGCAAAT the PBM binding z-score was 1.07.
In the case of GGAAGGAGGGCATTCGAGTTGATAGCATGGCGAT, the PBM binding z-score is reported as 2.46.
Work on CCTATCAGGCCAATCTGGGTCACTCAAGGCTTGA yielded a PBM binding z-score of 0.878.
ACTAGCAGGCCAAGGGTCATTCAAGATTAGTCCG was tested, and the PBM binding z-score was 3.49.
With CCGAGTAGGTTATGGGGCATTCAAGCAACGGTGA the PBM binding z-score was -0.183.
Work on TTTCAAAGTTCAAAGGTAACGTAAGTATCCACAC yielded a PBM binding z-score of 5.06.
TCTAGCAGGCCAGAGGGTCGCTCAAGAGGTACGG gave a PBM binding z-score of -0.181.
In the case of TATACAGGGTCAAAAGCCAGAGTACGAATGTCGA, the PBM binding z-score is reported as 4.1.
CCTCGGAGGACAACAGGAGGTCAGAGCCGCCAGA showed a PBM binding z-score of 1.58.
In the case of CCGACTGGGGCAAAGGTTACCTTACTCAGTACGA, the PBM binding z-score is reported as 1.21.
For CCTATTAGTTGACCATAAGGGCAATCGAAGCTCG, the PBM binding z-score was 0.713.
CCTTACGGATCAAGGTTATAGCACGGGTGGTACG gave a PBM binding z-score of 0.474.
For TAGCCTAGGTCATCGGCCAGTATACCACGCGAAC, the PBM binding z-score was 2.15.
CAAACTTGGTCAAGAGGTCAAAGTCCGCTTCCCG showed a PBM binding z-score of 5.4.
CGTCAATGTTCAAGGTAACGTAACAGAAAGCAGC showed a PBM binding z-score of 0.0627.
For GCTAGCAGGCCATTTGGGTCAATCAATGACGGGC, the PBM binding z-score was 0.778.
For CAAACTAGGTCAAGAGGTCATAGTCCGCTTCCCG, the PBM binding z-score was 5.59.
GGAACGAGGGCAAGGTGATAGCAGAGTTTGATGG gave a PBM binding z-score of 0.867.
CCTCGGAGTACAACAGGAGGTCAGAGCTGCCAGA showed a PBM binding z-score of 2.09.
Sequence TAGCCTAGGTCATGCGGGCCAGTAGAGTGTCGGC has a PBM binding z-score of 2.95.
TCATATAGGTAAATGCTAGATGAAAGTCCGATCT was tested, and the PBM binding z-score was 0.802.
Sequence TCTTGTAGATCAATAGAGGTTAAGAACGTGCGCT has a PBM binding z-score of 1.27.
For TAGCCTAGGTCATGGGCCAGTCTACCACGCGAAC, the PBM binding z-score was 1.82.
